INHIBITION data for 74 molecules are collected here from ChEMBL document CHEMBL4513216, “Probing the Open Global Health Chemical Diversity Library for Multistage-Active Starting Points for Next-Generation Antimalarials” (ACS Infect Dis, 2020).

The structures appear in SMILES notation. The whole screen tested about 69,000 compounds, of which about 8,600 (12%) showed an effect of 50% or more. Many of the other results were omitted from the sample, so strong results are more common in it than they were.

This experiment has as its system Plasmodium berghei. Put plainly: Screen against P. berghei liver stage (PbLuc), transformed with Luciferase, at 10uM. Format: functional, HepG2. To be noted: tested at 10 uM.
Regarding `CC(O)(CNS(=O)(=O)Cc1ccon1)c1ccsc1` (centres undefined), the INHIBITION is reported as 1.98%.

On to `c1cn(-c2cncc(C3CCNCC3)n2)cn1`, for which the INHIBITION amounted to -64.7%.

As for `O=S(=O)(c1ccccc1Cl)N1CCc2nc(C3CCNCC3)ncc2C1`, the INHIBITION was found to be 75.6%.

Take `CC(C)(C)C(=O)Cn1nc(C2CC2)cc(C(F)(F)F)c1=O`: the INHIBITION amounted to 77.6%.

On to `Cc1ccccc1C1CCN(CCn2cc(-c3nccs3)nn2)C1` (centres undefined), for which the INHIBITION is 4.15%.

As for `Cn1ccc(CN2CCC(Oc3ccccc3)CC2)cc1=O`, the INHIBITION is recorded as 25.6%.

`CCc1nc(C2CCCN(C(=O)c3cccc(Cl)c3)C2)no1` (centres undefined): the INHIBITION came to -19.9%.

`CC1c2ncc(COc3cccnc3)n2CCN1Cc1ccco1` (centres undefined): the INHIBITION is 54.8%.

For the molecule `COCCOCC(=O)Nc1cc(C)ccc1F`, the INHIBITION turned out to be -18.9%.

Consider `O=C(NCCNc1ncccn1)N1CCN(Cc2cccnc2)CC1`, for which the INHIBITION was determined as 57.8%.

For the molecule `Cc1cc(C)n(CC2CN(CCOc3ccccc3F)CCO2)n1` (centres undefined), the INHIBITION came out at 9.14%.

As for `COc1cccc(F)c1CN1CCC(c2nc(C)cc(C)n2)C1` (centres undefined), the INHIBITION amounted to 43.45%.

On to `CN(CC(=O)N1CC(C)(C)[C@](O)(C2CC2)C1)Cc1cccnc1`, for which the INHIBITION was -3.94%.

Turning to `COc1ccc(C(C)Nc2ncc(C(N)=O)cc2Cl)cc1F` (centres undefined), the INHIBITION is given as -138%.

Consider `Cc1nc(CSCCC(=O)NCc2ccc(N(C)C)cc2)cs1`, for which the INHIBITION is -58%.

For the molecule `CN(C)C(=O)C1(c2cnccn2)CCCN1C(=O)Cc1ccccc1` (centres undefined), the INHIBITION is 28.475%.

For `CC(C)N(CC(N)=O)Cc1cccc(Br)c1`, the INHIBITION was found to be 16.6%.

On to `COc1cc(C2CC(=O)Nc3c2nc2n3CCCC2)cc2c1OCO2` (centres undefined), for which the INHIBITION is reported as 34%.

Turning to `CN(C)C(=O)c1nn(C)c2c1CN(Cc1ccc(F)cc1)C2`, the INHIBITION is given as 31.7%.

On to `Cc1cnc(C(=O)N2C[C@@H](NS(C)(=O)=O)[C@@H]3OCCC[C@@H]32)cn1`, for which the INHIBITION stood at 35.7%.

Turning to `COCCN1CC[C@@H]2O[C@H](COCc3csc(C)n3)CC[C@@H]21`, the INHIBITION was found to be 3.11%.

On to `COCCN1CCC2(CCCN(Cc3ccoc3)C2)C1=O` (centres undefined), for which the INHIBITION is on record as 8.74%.

Take `CN(C)C(=O)C1CN(Cc2ccsc2)Cc2ccnn2C1` (centres undefined): the INHIBITION came to 52.6%.

In the case of `CO[C@H]1CO[C@@]2(CCCN(C(=O)N3CCCC3)C2)C1`, the INHIBITION was found to be 45.7%.

Consider `CO[C@@H]1CCN(Cc2cccc(C)n2)[C@@H]2CN(Cc3ccncc3)C[C@@H]21`, for which the INHIBITION came out at -64.5%.

For `Cc1nn(C)c(C)c1CCNC(C)c1ccc(-n2ccnc2C)cc1` (centres undefined), the INHIBITION amounted to 87.6%.

In the case of `CCN1CC(C(=O)NCc2noc(Cc3ccccc3)n2)CCC1=O` (centres undefined), the INHIBITION is given as 17.6%.

`O=C(CNCCn1cccn1)NCC1(c2ccccc2)CCC1`: the INHIBITION was 72.8%.

As for `CCc1noc(CN2CCCN(C(C)=O)CC2)n1`, the INHIBITION is 25.6%.

`CC(=O)N1CCN([C@@H]2CC[C@@H](NC(=O)c3cc(C)cs3)[C@H]2O)CC1`: the INHIBITION worked out at 33.7%.

With `CNC(=O)[C@H]1C[C@@H]2CN(S(=O)(=O)c3ccc(C)c(F)c3)C[C@@H]2N1C`, the INHIBITION came out at 0.542%.

As to `Cc1ccc(C2CCCN2S(=O)(=O)N(C)CCc2ccccn2)o1` (centres undefined), the INHIBITION came out at -17.35%.

In the case of `Cc1cn(Cc2ccccc2)nc1N`, the INHIBITION is given as 24.8%.

As to `COCCNC(=O)C1CN(Cc2cccnc2)Cc2ccnn2C1` (centres undefined), the INHIBITION was found to be 35.7%.

As to `CNC(=O)N1Cc2cc(F)ccc2C2(CCN(C)CC2)C1`, the INHIBITION turned out to be 21.6%.

For `COc1cc(C(=O)N2CCO[C@H]3[C@H](OCC4CC4)CC[C@@H]32)ccc1F`, the INHIBITION is on record as 30.5%.

As to `CC(C)CC(NC(=O)OC(C)(C)C)C(N)=O` (centres undefined), the INHIBITION was 13.9%.

On to `COCCN1C[C@@H]2CN(c3cnccn3)C[C@@H]2C1=O`, for which the INHIBITION is 14%.

With `CCC(O)CN(C)Cc1nnc2ccccn12` (centres undefined), the INHIBITION is on record as 61.8%.

As to `Cc1nc(C)n(CC2CCCN(CCC(=O)NC3CCCCC3)C2)n1` (centres undefined), the INHIBITION is -4.16%.

Regarding `CSc1cccc(CN(C)C(=O)Nc2nc(C)n(C)n2)c1`, the INHIBITION turned out to be 71.8%.

As to `Cc1cc(N2CCCC2c2cncc(N(C)C)n2)ncn1` (centres undefined), the INHIBITION amounted to 14.7%.

Take `Cc1cnc(C(=O)N2CCOCC2C)cn1` (centres undefined): the INHIBITION is given as 33.7%.

As to `Cc1cc(S(C)(=O)=O)c(C)c(S(=O)(=O)NC2CCCC2)c1`, the INHIBITION is listed as -1.28%.

For the molecule `CN(c1cccnn1)[C@@H]1CC[C@@H]2CN(Cc3ccccc3C(=O)O)C[C@@H]21`, the INHIBITION is recorded as 19.65%.

As to `COc1ccc(CN2CC[C@H](NC(C)=O)[C@@H](O)CC2)c(OC)c1`, the INHIBITION is on record as 35.3%.

Consider `OCc1csc(N2CCCC(COc3cccc(F)c3)C2)n1` (centres undefined), for which the INHIBITION is given as 39.9%.

Turning to `CNC(=O)CN1CC[C@H]2CN(C(=O)c3ccc(C)cc3)C[C@H]2C1`, the INHIBITION is reported as -99.2%.

Regarding `CC(=O)NCCc1ccc(S(=O)(=O)Nc2ccc(C)c(F)c2)s1`, the INHIBITION was 32.3%.

`Cn1c(CCN2CCN(c3ccc(O)cc3)CC2)nc2ccccc21`: the INHIBITION is recorded as 61.9%.

For `COc1cccc2c1ccn2CC(=O)N1CCCC(C(=O)O)C1` (centres undefined), the INHIBITION is given as 31.7%.

`CCC(C)(C)NC(=O)C[S+]([O-])Cc1csc(C2CCCC2)n1` (centres undefined): the INHIBITION came out at 63.8%.

As to `CN(C)C(=O)c1cnc2n1CCN(Cc1ccccc1)C2`, the INHIBITION came out at 9.67%.

Regarding `CCc1ccc(CN2CCC3(CC2)C(=O)N(C)CCN3CC2CC2)cc1`, the INHIBITION came to -17.1%.

Consider `CCSCCC(=O)Nc1ncn(Cc2ccccc2)n1`, for which the INHIBITION was determined as 42%.

For the molecule `Cn1ccnc1C1CCN(S(=O)(=O)c2ccc3c(c2)OCCO3)CC1`, the INHIBITION was found to be 35.1%.

For the molecule `N#Cc1ccc(CN(CC(N)=O)Cc2cccc(F)c2)cc1`, the INHIBITION was 17.1%.

With `c1cncc(OCc2noc3c2CN(Cc2ccoc2)CC3)c1`, the INHIBITION is reported as -3.95%.

Regarding `CC(=O)N1CCC(c2nc3ccc(NC4CCC4)cn3n2)CC1`, the INHIBITION is listed as 9.51%.

Regarding `O=C1N(Cc2cccc(F)c2F)CCCC1(O)CNC1CCCC1` (centres undefined), the INHIBITION came to 11.5%.

In the case of `CCCNC(=O)c1sc(Nc2ccc(Cl)cn2)nc1C`, the INHIBITION is listed as -19.7%.

As to `CC1COCCN1C(=O)NCCn1ccnc1` (centres undefined), the INHIBITION is -3.94%.

In the case of `Cc1cc(N2CCC(NC(=O)C3CC3)CC2)nc(-c2ccncc2)n1`, the INHIBITION is recorded as 23.4%.

Regarding `c1ccc(CN2CCC(NCCc3ccc4c(c3)CCO4)CC2)nc1`, the INHIBITION was 25.7%.

Take `CCc1nc(C)cn1C(=O)Nc1ccc(F)cc1`: the INHIBITION turned out to be 78.2%.

On to `Cn1ncc2c1NC(=O)CC2c1cc2c(cc1Cl)OCO2` (centres undefined), for which the INHIBITION was 61.2%.

On to `O=C(NC1CC1)[C@H]1CC[C@@H]2[C@@H](CCN2CCOCc2ccccc2)O1`, for which the INHIBITION was 10.4%.

Regarding `CC(NC(=O)CCn1cccn1)c1cn(-c2ccccc2)nn1` (centres undefined), the INHIBITION came to -15.5%.

Regarding `c1cnn(CC2CN(CC3CCCCC3)CCO2)c1` (centres undefined), the INHIBITION was determined as -71.2%.

As for `CC(NCc1ccc(F)cc1)c1ccc(S(C)(=O)=O)cc1` (centres undefined), the INHIBITION is listed as 25.5%.

As to `Cc1noc(NC(=O)c2ccc(C)c(F)c2)n1`, the INHIBITION was 59%.

For the molecule `Cc1cn2c(=O)c(-c3ccnc(N4CCC[C@@H]4CO)n3)cnc2s1`, the INHIBITION is 4.08%.

`CC(C)n1cnnc1C1CCCN(S(=O)(=O)c2c[nH]cn2)C1` (centres undefined): the INHIBITION amounted to 36.3%.

Regarding `CCN(c1ccccc1)S(=O)(=O)c1cc(C(=O)O)cc2c1CCC2`, the INHIBITION turned out to be 56.5%.
